Hits are enriched below; roughly 7.5% of the tested compounds scored in any of these assays.
SMN2 splice enh: qHTS Assay for Enhancers of SMN2 Splice Variant Expression. Potency, µM (highest dose often 46.1 µM), hits mostly activators. 210,000 compounds, 2.8% hits. HEK293 SMN2-luciferase splicing reporter, luminescence, 30-36 h. AID 1458, 2008; note: nearly all actives have a fitted effect of over 55% in size
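HEK293 cells carry an SMN2 minigene-luciferase reporter in which exon 7 inclusion puts luciferase in frame. Cells were seeded at 2000 cells/well, attached for 10-12 hours, then exposed to compounds for 30-36 hours at 37C before ONE-Glo luminescence.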
Rab9 promoter act: qHTS Assay for Rab9 Promoter Activators | Potency, µM (highest dose often 9.22 µM), most hits filed as activators | Huh7 Rab9 promoter-luciferase reporter, luminescence, 24 h | 320,000 compounds, 2.8% hits; note: nearly all actives have a fitted effect of over 60% in size
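Luciferase signal after 10 min detection reagent at ambient indicates Rab9 promoter upregulation; stably transfected Huh7 cells were treated 24 h with compound in DMSO at 37 °C, 5% CO2.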
ELG1 genotox: qHTS screen for small molecules that induce genotoxicity in human embryonic kidney (HEK293T) cells expressing luciferase-tagged ELG1; 330,000 compounds, 1.3% hits; Potency, µM (doses to about 46 µM), most hits filed as activators; HEK293T ELG1-luciferase reporter, luminescence, 16 h; AID 504466, 2011; note: nearly all actives have a fitted effect of over 60% in size
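Luminescence read-out: rising ELG1-luciferase signal, reflecting elevated ELG1 protein under genetic stress, flags genotoxic compounds. Cells were treated for 16 hr at 37 °C before ONE-Glo detection.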
Luc counter: Counterscreen for Luciferase (Kinase-Glo TM) Inhibition. Luciferin 4-monooxygenase (Photuris pensylvanica), Q27757. Kinase-Glo luciferase, ATP luminescence, 8 min. Potency, µM (highest dose often 38.3 µM), actives largely listed as inhibitors. 200,000 compounds, 0.28% hits. AID 1379, 2008; note: nearly all actives have a fitted effect of over 60% in size
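Substrate mix (final 50 mM imidazole pH 7.2, 50 mM KCl, 7 mM MgCl2, 10 uM ATP, 0.01% Tween 20, 0.05% BSA) plus pin-tool compound, then Kinase-Glo detection mix; 8 min ambient, luminescence read.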
FLuc modulator: qHTS profiling assay for firefly luciferase inhibitor/activator using purifed enzyme and Km concentrations of substrates (counterscreen for miR-21 project). Luciferin 4-monooxygenase (Photinus pyralis), P08659. purified FLuc, Km substrates, luminescence inhibition. Potency, µM (series often up to 57.5 µM), actives largely listed as inhibitors. 360,000 compounds, 6.9% hits; note: nearly all actives have a fitted effect of over 55% in size
Target sequence (P08659 whole entry, looked up): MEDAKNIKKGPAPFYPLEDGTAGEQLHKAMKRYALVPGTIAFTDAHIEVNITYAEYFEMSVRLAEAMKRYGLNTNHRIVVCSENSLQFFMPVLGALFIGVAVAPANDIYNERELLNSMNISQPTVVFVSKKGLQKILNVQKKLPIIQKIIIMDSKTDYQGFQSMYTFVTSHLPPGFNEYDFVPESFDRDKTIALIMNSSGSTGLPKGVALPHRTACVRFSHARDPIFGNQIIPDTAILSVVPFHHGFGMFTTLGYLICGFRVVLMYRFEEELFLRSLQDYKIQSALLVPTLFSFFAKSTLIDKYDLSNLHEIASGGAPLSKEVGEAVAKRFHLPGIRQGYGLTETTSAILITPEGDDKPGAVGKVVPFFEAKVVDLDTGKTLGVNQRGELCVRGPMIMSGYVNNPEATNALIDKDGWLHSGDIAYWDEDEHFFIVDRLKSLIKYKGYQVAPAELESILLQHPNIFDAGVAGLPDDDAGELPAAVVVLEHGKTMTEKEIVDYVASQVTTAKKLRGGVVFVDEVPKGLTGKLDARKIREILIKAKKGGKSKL
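Biochemical qHTS of compounds, final roughly 60 µM downward over six points, against 10 nM purified firefly luciferase using Km concentrations of substrates (10 uM D-luciferin, 10 uM ATP) in Tris acetate pH 7.5 buffer; luminescence output.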
NPC1 prom act: qHTS Assay for NPC1 Promoter Activators | 320,000 compounds, 2.4% hits | Potency, µM (doses to about 9.22 µM), most hits filed as activators | Huh7 NPC1 promoter luciferase reporter, 24 h; note: nearly all actives have a fitted effect of over 60% in size
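Quantitative HTS used a cell-based reporter: Huh7 cells stably bearing the NPC1 promoter upstream of luciferase were treated with compounds for 24 h, and promoter activation was read as luminescence.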
A number is an active result; 0 = inactive; ? = inconclusive; - = not tested or not shown. Calls come from the whole dose curve; as a rule, active = well fitted curve in the direction sought with a large enough effect; inconclusive = small, poorly fitted or top-dose-only effect, or another doubt; inactive = no such curve, though single readings can be large; an effect the other way counts as inactive or inconclusive.

SMILES	SMN2 splice enh	Rab9 promoter act	ELG1 genotox	Luc counter	FLuc modulator	NPC1 prom act
CN(CCCC(=O)N1CCCC(C(N)=O)C1)S(=O)(=O)c1ccc(F)cc1 (configuration not stated)	-	0	0	-	0	0
COc1cccc(NC(=O)c2cc3c(=O)n(C)c4ccccc4c3n2C)c1	0	-	-	-	0	-
CN(C)c1ccc(NC(=S)c2ccc3ccccc3n2)cc1	-	0	?	-	16.9µM	?
Clc1c(-c2ccccc2)nnn1-c1ccccc1	10µM	2.24µM	8.2µM	0	3.38µM	2.24µM
Cc1ccc(CCNC(=O)Cn2nc(-c3ccc(C)cc3)ccc2=O)cc1	-	-	-	-	0	-
COc1cc(NC(=S)NC(=O)C(C)C)ccc1NC(=O)c1cc2ccccc2o1	0	0	0	0	0	0
COc1ccc(CN(C(=O)c2snc(C(N)=O)c2N)C(CC(C)C)C(=O)NC2CCCCC2)cc1 (configuration not stated)	-	0	0	-	0	0
O=C(NC1=NCCS1)c1sc2cc(Cl)cc(Cl)c2c1Cl	0	0	0	0	0	0
CNCCCOc1cc(C)cc(C)c1C	-	0	0	0	0	0
CCOC(=O)C1CCCN(C(=O)c2cn(CC)c3ccc(S(=O)(=O)N4CCCC4)cc3c2=O)C1 (configuration not stated)	0	0	0	0	0	0
COC(=O)c1ccc2nccnc2c1	-	0	0	-	0	0
Cn1nc(C(=O)Nc2ccc3c(c2)OCCO3)cc1C(=O)O	0	0	0	11µM	9.5µM	0
C/C(=N/NC(=O)OC(C)(C)C)c1ccco1	14.1µM	2.51µM	?	0	19µM	?
Cn1cc(C(=O)N/N=C/c2cccs2)c2ccccc21	22µM	?	?	0	15µM	?
Cc1nn(CC(=O)NCc2ccccc2)c(C)c1[N+](=O)[O-]	0	0	0	0	0	0
N/C(CS(=O)(=O)c1ccccn1)=N\OC(=O)c1ccccc1Cl	-	2.24µM	?	-	?	2µM
C=CCn1c(-c2cccc3ccccc23)n[nH]c1=S	0	0	0	0	0	0
CCCOc1cccc(C(=O)Nc2cccc3ncccc23)c1	-	0	0	-	0	0
COc1cccc(NC(=O)Nc2cccnc2)c1	-	0	0	-	16.9µM	0
Cc1cc2c(cc1S(=O)(=O)N(C)CC(=O)Nc1cccc(C#N)c1)OCC(=O)N2	-	-	-	-	0	-
COc1ccc(NC(=O)c2oc3ccc4c(c3c2C)C(=O)CC(C)(C)O4)cc1OC	-	-	-	-	0.426µM	-
O=C(O)c1cc(-c2cccc([N+](=O)[O-])c2)nc2ccccc12	-	0	0	-	19µM	0
N#C/C(=C(/O)c1ccc(F)cc1)c1nc2ccccc2s1	0	2.5µM	0	0	9.5µM	2.5µM
CCN1CCN(Cc2ccc(NC(=O)c3cc(NC(=O)c4cc(C)on4)cc(OC)c3)cc2C(F)(F)F)CC1	-	0	?	-	?	0
COc1ccc(-c2csc(Nc3cccnc3)n2)cc1OC	0	0	0	0	2.4µM	0
SMILES	SMN2 splice enh	Rab9 promoter act	ELG1 genotox	Luc counter	FLuc modulator	NPC1 prom act
CC(Sc1nnc(-c2cccnc2)n1C)C(=O)N1CCOCC1 (configuration not stated)	-	0	0	-	0	0
CCOc1ccc(OCc2cccc(C(=O)Nc3ccc(CN4CCCCC4)cc3)c2)cc1	1.8µM	0.45µM	1.3µM	0	6µM	0.35µM
O=C(CSc1cn(CC(=O)N2CCCC2)c2ccccc12)Nc1ccccc1C(F)(F)F	-	-	-	-	0	-
O=C(COc1ccccc1-c1nnc(-c2ccccc2)o1)Nc1ccc(Br)cc1F	-	-	-	-	4.78µM	-
COc1ccc(CCNC(=O)Cc2c(C)c3c(cc(C)c4c(C)c(C)oc43)oc2=O)cc1	0	-	-	-	0	-
CCOC(=O)c1c(C)[nH]c(C(=O)COC(=O)[C@H](C)NC(=O)c2ccccc2Cl)c1C	0	0	?	0	21µM	0
Cc1cc(NC(=O)c2cccc(COc3ccc(Br)cc3)c2)no1	0.355µM	0.447µM	0.651µM	0	9.53µM	0.355µM
COc1ccccc1-c1c(C)nn2c(-c3ccccc3)cc(C)nc12	-	0	0	-	?	0
CC(/C=N/NC(=O)c1cccnc1)=C\c1ccccc1	-	?	?	0	13µM	?
O=C(N/N=C/c1ccccn1)c1ccc(Br)cc1	0	?	?	0	11µM	?
Oc1ccc2ccccc2c1N=Nc1ccc(F)cc1	-	0	0	-	0	0
CCOc1ccc(Cc2nc(-c3nonc3N)no2)cc1OCC	0	0	0	0	0	0
Cc1ccc(NC(=O)c2cccc(NC(=O)CC3SC(N4CCCCC4)=NC3=O)c2)nc1 (configuration not stated)	-	0	0	-	11µM	0
CCOc1ccc(-c2ccc(SCc3ccccn3)nn2)cc1	0	?	0	0	13µM	?
O=C(NC(=S)Nc1ccc(Br)cn1)c1cccs1	12.6µM	?	?	0	3.79µM	?
Cn1ncc(Cl)c1C(=O)Nc1ccc2c(c1)OCO2	-	0	0	-	0	0
O=C(CC(NC(=O)C(F)(F)F)c1ccccc1)Nc1nnc(CCc2ccccc2)s1 (configuration not stated)	0	0	0	0	0	0
c1csc(CSc2nc3ccccc3s2)c1	?	3.5µM	15µM	0	4.8µM	?
N#Cc1c(N2CCCC(O)C2)nc(N)c2c(N)nc3c(c12)CC(=O)N3C12CC3CC(CC(C3)C1)C2 (configuration not stated)	0	0	0	0	5.4µM	0
CCCc1cc(=O)[nH]c(Nc2cc(OC)ccc2OC)n1	1.26µM	0	0	0	0	0
CCOc1cc(Br)cc(/C=N/NC(=O)c2cccnc2)c1O	-	0	?	-	0	0
Cc1ccc(/C=C/C(=O)N2CCCN(C(=O)/C=C/c3ccc(C)cc3)CC2)cc1	?	0	0	0	11µM	0
CC(C)Oc1ccc(C2c3c(oc4ccccc4c3=O)C(=O)N2CCCN2CCOCC2)cc1 (configuration not stated)	-	0	20.6µM	0	0	0
CC[n+]1c(/C=C/c2cc([N+](=O)[O-])ccc2O)ccc2ccccc21	-	0	0	-	0	0
COc1ccc(N2CSC3=C(C#N)C(c4cc(OC)ccc4OC)CC(=O)N3C2)c(OC)c1 (configuration not stated)	0	0	0	0	?	0
COc1ccc(/C=N/N2CCN(C)CC2)cc1O	0	0	0	0	0	0
CCOc1ccccc1CNC(=O)C1CCCN(c2ncnc3onc(-c4ccc(F)cc4)c23)C1 (configuration not stated)	-	-	-	-	0	-
CN1c2ccsc2/C(=N/Nc2ccc(F)cc2)CS1(=O)=O	?	?	?	0	19µM	?
Cc1nnc2c3cnn(-c4ccc(Cl)cc4)c3ncn12	0	?	21µM	0	?	?
Cc1ccc2c(c1)c1c(n2C)-c2[nH]ncc2CC1	0	0	0	0	13µM	0
